Rows were chosen to be rich in hits. Some 2.5% of all compounds tested hit in one or more screens of this group.
AF4-AF9 inh = MLL-AF4/AF9 protein interaction inhibition; P42568; AlphaScreen, biotin-AF4 peptide binding to FLAG-AF9; inhibition, % at 10 µM; hit rate 0.47% among 350,000; AID 651704;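 active means every replicate reaching a set inhibition limit, whatever the replicate mean, cut at about 25% in these data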;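 further: 0% = plate neutral control median and 100% = total signal loss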
Target sequence (P42568 whole entry, looked up): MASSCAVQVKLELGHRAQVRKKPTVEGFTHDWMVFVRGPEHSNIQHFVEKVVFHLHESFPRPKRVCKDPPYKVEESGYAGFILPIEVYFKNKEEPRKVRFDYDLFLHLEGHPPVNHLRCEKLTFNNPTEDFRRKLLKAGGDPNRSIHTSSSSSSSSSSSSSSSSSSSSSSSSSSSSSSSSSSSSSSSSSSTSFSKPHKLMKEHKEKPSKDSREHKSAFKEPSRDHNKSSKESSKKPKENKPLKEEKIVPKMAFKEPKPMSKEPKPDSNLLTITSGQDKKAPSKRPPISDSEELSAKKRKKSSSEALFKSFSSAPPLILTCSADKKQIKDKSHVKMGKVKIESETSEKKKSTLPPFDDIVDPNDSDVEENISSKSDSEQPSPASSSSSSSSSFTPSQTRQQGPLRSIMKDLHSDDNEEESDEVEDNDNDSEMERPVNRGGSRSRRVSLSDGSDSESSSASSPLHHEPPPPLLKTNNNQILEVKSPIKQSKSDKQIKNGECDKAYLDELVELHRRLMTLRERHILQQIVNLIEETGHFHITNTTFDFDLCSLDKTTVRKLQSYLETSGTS
Casp6 inh = caspase-6 (human) enzyme inhibition; inhibition, % at 12.5 µM; hit rate 0.53% among 350,000; purified caspase-6, Z-VEID-R110 cleavage fluorescence;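 active means mean inhibition across replicates at least about 35%, with every replicate also reaching that limit, limit read from the data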;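 further: 0% = median of neutral control wells and 100% = no fluorescence left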
NSD2 HMT inh = NSD2 (human) methyltransferase inhibition; hit rate 0.54% among 310,000; inhibition, % at 12.5 µM; O96028; NSD2 peptide methylation, AlphaScreen, 120 min; in the data active means inhibition above about 50%
RAD52 inh = blocks human RAD52 DNA annealing; recombinant RAD52 DNA annealing, FRET fluorescence; inhibition, % at 18.7 µM; hit rate 0.46% among 360,000; AID 651710;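 active means every replicate showing at least 50% inhibition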
rRNA inh HTS = inhibits bacterial ribosomal RNA function over humanized ribosomes; E. coli WT GFP vs humanized-ribosome RFP mutants, fluorescence, 24 h; stronger effect = lower value; DMSO median 0, no signal -100; GFP signal change (wild-type ribosome), % (no concentration beside the values); hit rate 1.6% among 350,000; AID 720706;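 active means significant combined selectivity score with lowered wild-type GFP, culture density cut under 30%, mutant RFP and density less affected; inactive means any of these conditions unmet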
Numbers without * were called inactive; . = no result given; ! = not active in a repeat.

SMILES	AF4-AF9 inh	Casp6 inh	NSD2 HMT inh	RAD52 inh	rRNA inh HTS
Cc1nc2sc(C(c3ccco3)N3CCN(c4cccc(Cl)c4)CC3)c(O)n2n1 (centres undefined)	.	5	6	-19	-39*
Cc1cc(C)nc(-n2nc(C)c(Sc3ccc(F)cc3)c2N)n1	2	0	.	-2	-40*
O=C(CCC(=O)N1CCN(c2ccc(F)cc2)CC1)N1CCN(c2ccc(F)cc2)CC1	-1	-3	2	-7	-21*
CC(O)Cn1cnc2c1c(=O)n(C)c(=O)n2C (centres undefined)	-1	2	.	-4	12
OC[C@H]1[C@@H](c2ccc(-c3ccccc3F)cc2)[C@@H]2CN(Cc3cccnc3)CCCCN12	6	-2	.	9	3
Cc1ccc(NC2=CC(=O)C(=O)c3ccccc32)c(C)c1	1	19	3	-4	.
COc1cccc(C(=O)Nc2ccc3c(c2)C(=O)N(C)C[C@@H](OC)[C@H](C)CN(C(C)=O)[C@@H](C)CO3)c1	0	0	.	-10	-1
C[C@@H]1CN(C)C(=O)Cc2cc(N(C)C)ccc2O[C@@H]1CN(C)C(=O)OC(C)(C)C	.	.	.	.	-1
O=C(O)c1ccc(Cl)c(S(=O)(=O)Nc2ccc3cn[nH]c3c2)c1	0	37*	13	-7	4
CC(=O)Nc1ccc(S(=O)(=O)Nc2cccc(-n3cnnn3)c2)cc1	2	2	-2	-4	-4
COc1ccc(/C=C/C(=O)C23CC4CC(CC(C4)C2)C3)cc1CN1CCOCC1	26*	-1	7	-5	.
Cc1ccccc1S(=O)(=O)NCC[C@H]1CC[C@H](NS(=O)(=O)c2ccccc2C)[C@@H](CO)O1	3	-1	.	-2	-6
CCOc1cc2c(C#N)c(N(CC)CC)nc(N)c2c(N)n1	.	.	.	-2	12
CCc1ccc(/C=C2\SC(N3CCCC3)=NC2=O)cc1	-9	1	1	4	-15*
O=C(NNC(=O)C1CCCCC1)c1ccc(Br)cc1	-4	-3	3	-5	-24*
Clc1cccc(-c2nn3c(Cn4cnc5ccccc54)nnc3s2)c1	4	57*	4	6	1
O=C(C1CCOCC1)N1C[C@@H]2[C@H](c3ccccc31)[C@H](CO)N2Cc1ccccc1	-4	-3	.	-1	5
Cc1ccc(NC(=O)CN(C)Cc2ccc(Cl)cc2)cc1	-2	-2	-2	-14	-30*
C[C@@H]1CN([C@H](C)CO)C(=O)c2c(c3ccccc3n2C)-c2ccccc2CO[C@H]1CN(C)Cc1ccc2c(c1)OCCN2C	42*!	1	.	-3	1
CC(=O)/C(C#N)=C1\NC(=O)C(Cc2ccccc2C)S1 (centres undefined)	-1	5	-1	-29	-30*
O=C(NCCc1ccncc1)[C@H]1[C@H](CO)[C@H]2Cn3c(ccc(C4=CCCCC4)c3=O)[C@@H]1N2CC1CC1	.	.	.	.	2
C/C=C/c1ccc([C@@H]2[C@H](CO)N(C(=O)C3CCCC3)C23CN(S(C)(=O)=O)C3)cc1	0	58*	.	-92	0
CCCNC(=O)N1CC2(CCN(Cc3ccncc3)CC2)c2c(n(C)c3cc(OC)ccc23)[C@@H]1CO	.	.	.	.	-4
O=S(=O)(Nc1ccccc1)c1cccc2nsnc12	-18	36*	-1	-8	2
CCCC(=O)N1CC2(C1)CN(C(=O)C1CC1)[C@H](CO)c1[nH]c3cc(OC)ccc3c12	-4	-2	.	6	1
SMILES	AF4-AF9 inh	Casp6 inh	NSD2 HMT inh	RAD52 inh	rRNA inh HTS
CC(=O)NC1=C(Nc2ccc(N(C)C)cc2)C(=O)c2ccccc2C1=O	22	25	28	20	-11
COc1ccc(N2CCN(CC(O)COC(c3ccc(F)cc3)c3ccc(F)cc3)CC2)cc1 (centres undefined)	27*	1	7	-5	-62
CCN(CC)c1ccc(NC(=S)NC(=O)C2CCC2)cc1	26*	3	17	-42	-3
CC(NC(=O)COC(=O)C1CCN(c2ccc(C(F)(F)F)cn2)CC1)c1ccc(Br)cc1 (centres undefined)	-14	-2	-3	-18	-24*
Cc1ccc(C)c(NC(=S)Nc2cccnc2)c1	1	-1	-1	-10	-4
CC(=O)Nc1ccc(NC(=O)c2ccc(-c3ccc([N+](=O)[O-])cc3)o2)cc1	-1	1	-2	-8	-5
Cc1nc(N2CCCCC2)sc1C(=O)c1ccc(SCCO)c([N+](=O)[O-])c1	14	0	22	-18	-20*
O=C(CCCc1ccccc1)NCCCN1CCOCC1	.	.	1	.	.
COc1cccc(N2[C@@H](CC(C)=O)c3ccccc3S2(=O)=O)c1	-3	7	.	-10	8
Cn1c(=O)n(C)c2cc([N+](=O)[O-])c(N3CCN(C(=O)C(C)(C)C)CC3)cc21	1	-6	8	0	-23*
COCC#Cc1ccc2c(c1)O[C@H](CN(C)Cc1cccnc1)[C@H](C)CN([C@@H](C)CO)S2(=O)=O	-1	4	.	3	-6
CC=Cc1ccc2n(c1=O)C[C@H]1[C@H](CO)[C@@H](C(=O)N[C@@H](C)c3ccccc3)[C@@H]2N1Cc1ccccc1 (mixture of isomers)	2	1	.	-3	-3
COCC(=O)N1CC2(C1)CN(C(=O)Cc1ccccc1)[C@@H](CO)c1c2c2ccc(OC)cc2n1C	0	.	.	.	-1
Cc1ccc(-c2ccc([C@H]3[C@H]4CN(C(=O)Nc5cccc(F)c5)CC(=O)N4[C@H]3CO)cc2)cc1	-7	1	.	21	7
Cc1cc(/C=C2/NC(=O)NC2=O)c(C)n1-c1ccncc1	4	1	-2	-13	-28*
c1ccc2c(c1)CCc1ccccc1C2=C1CCNCC1	1	0	31	-10	-36*
CO[C@H]1CN(C)C(=O)c2cc(NC(=O)NC(C)C)ccc2OC[C@H](C)N(Cc2cncnc2)C[C@H]1C	.	.	.	.	1
C#CC[N+](C)(C)CCN1C(=O)C2C(c3ccccc3)C=CC(c3ccccc3)C2C1=O (centres undefined)	0	2	0	-12	12
COc1ccc(-c2noc(CSc3nnc(-c4ccccc4)n3C)n2)cc1	9	2	1	-11	-22*
O=C(CP(=O)(c1ccccc1)c1ccccc1)Nc1nc2ccccc2s1	.	7	-3	-7	-36*
COc1ccc(CN(C)C[C@H]2Oc3ccc(NC(=O)C4CCCCC4)cc3CC(=O)N([C@@H](C)CO)C[C@@H]2C)cc1	-1	-4	.	2	-3
Cc1c(NC(=O)C2C3C=CC(C3)C2C(=O)O)c(=O)n(-c2ccccc2)n1C (centres undefined)	1	36*	3	-3	9
Cc1cccc(NC(=O)/C(C#N)=C\c2cc(C)n(-c3ccc(C(=O)O)cc3)c2C)c1	4	9	1	-17	-28*
C[C@@H]1CCCCO[C@H](CN(C)C(=O)C2CCCCC2)[C@H](C)CN([C@H](C)CO)C(=O)c2cc(NC(=O)Cc3ccccc3)ccc2O1	7	1	.	11	-3
N#C[C@@H]1[C@H](c2ccccc2-c2ccccc2F)[C@H](CO)N1C(=O)c1cccc(F)c1	3	2	.	-56	-10
